Sampled rows, rich in hits. Any-hit rate of the full collection: about 2.3%.
iPSC survival up: hiPSC single-cell survival enhancement; survival enhancement, % at 20 µM; 360,000 compounds, 0.044% hits; AID 602274; ATPlite luminescence; 100% = ROCK inhibitor wells, 0% = DMSO; in the data active = survival enhancement above about 18%;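 also: cells exposed to compounds for 16 hours before the ATP read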
CF NFkB inh: cystic fibrosis NF-kB activation inhibition. AID 588850. KKLEB NF-kB-GFP reporter, PAF-induced, GFP fluorescence overnight. inhibition, % at 5 µM. 360,000 compounds, 0.86% hits;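 active = at least 50% inhibition at 5 µM, scaled per plate between neutral and stimulator controls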;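 also: PAF is a Pseudomonas aeruginosa culture filtrate used as stimulus; plate controls were PAF-stimulated DMSO wells for no effect and unstimulated DMSO wells for full effect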
HIF-2a inh: inhibitors of HIF-2a. 786-0 RCC cells HIF-2a reporter, luciferase luminescence, overnight. 360,000 compounds, 0.72% hits. inhibition, % at 18.8 µM;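 active = inhibition of the luminescence signal of 40% or more relative to plate controls, in a single-dose primary screen at 18.75 µM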
KKLEB cytotox: CF airway cell cytotoxicity counter-screen | 360,000 compounds, 0.36% hits | activity change (cytotoxicity), % at 5 µM | KKLEB CF airway cells viability, ATPlite luminescence, overnight; hits give low values; cells stimulated with P. aeruginosa culture filtrate | AID 602141;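 active = corrected activity change at or below -50% at 5 µM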
LGR2 antag: Drosophila LGR2 receptor signaling inhibition; inhibition, % at 9.99 µM; AID 720647; HEK293 LGR2, CRE-luciferase, bursicon-stimulated, 4 h; 380,000 compounds, 0.35% hits;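 active = drop in luminescence signal, shown as inhibition above about 50% in the replicate tests, limit read from the data, passing the limit was not always enough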;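 also: agonist challenge used bursicon conditioned medium at about half maximal strength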
TWEAK Fn14 block: inhibitors of TWEAK-Fn14 interaction signaling. 360,000 compounds, 2% hits. inhibition, % at 10 µM. TWEAK-stimulated Fn14 reporter cells, luciferase luminescence, 8 h; in the data active = inhibition above about 50%
Active calls of the source: *.

`COc1ccc(CN(C)C[C@H]2Oc3ccc(NC(=O)Nc4c(C)noc4C)cc3C(=O)N([C@H](C)CO)C[C@H]2C)cc1` gave LGR2 antag -6.2.
O=C(NNc1ccc(F)cc1F)c1c(F)cccc1Cl was read as iPSC survival up -0.6, CF NFkB inh 8.7, HIF-2a inh 16.0, KKLEB cytotox -21.4, LGR2 antag -3.9 and TWEAK Fn14 block 57.8*.
Screening CCOC(=O)c1c(SC)n(-c2ccccc2)c(=S)n(-c2ccccc2)c1=O returned iPSC survival up -0.7, CF NFkB inh 8.3, HIF-2a inh 18.3, KKLEB cytotox -6.6, LGR2 antag 2.1 and TWEAK Fn14 block 16.2.
O=C(C[C@@H]1C=C[C@@H](NC(=O)Nc2cccc(F)c2)[C@@H](CO)O1)NCC1CC1 was read as LGR2 antag -10.9.
For CO[C@@H]1CN(C)C(=O)c2ccc(NC(=O)Nc3cccc(Cl)c3)cc2OC[C@H](C)N(C(=O)Nc2c(C)noc2C)C[C@H]1C the results were LGR2 antag 7.0.
Screening Cc1noc(C)c1NC(=O)N1C[C@@H](O)COC[C@H]2O[C@H](CC(=O)NCC3CCCCC3)CC[C@@H]21 returned LGR2 antag -5.6.
Screening Cc1nn2cc(-c3ncc(C(F)(F)F)cc3Cl)cnc2c1Br returned iPSC survival up 0.8, CF NFkB inh 3.4, HIF-2a inh -57.1, KKLEB cytotox -0.4, LGR2 antag -28.2 and TWEAK Fn14 block 50.7*.
`Cc1ccc2nc(Cl)c(C3CC(c4ccco4)=NN3S(C)(=O)=O)cc2c1` (stereo not drawn) gave iPSC survival up -0.4, CF NFkB inh 0.2, HIF-2a inh -77.2, KKLEB cytotox 0.6, LGR2 antag -9.6 and TWEAK Fn14 block -39.6.
For CCCCC(=O)NC(c1ccc(Cl)cc1)c1ccc2cccnc2c1O (stereo not drawn) the results were iPSC survival up -0.6, CF NFkB inh -23.5, HIF-2a inh 18.3, KKLEB cytotox -1.5, LGR2 antag 47.8 and TWEAK Fn14 block 5.6.
COc1ccccc1NC(=O)CSc1nc2n[nH]c(C)c2c(=N)n1-c1ccccc1Cl was read as iPSC survival up 2.8, CF NFkB inh -11.6, HIF-2a inh -11.3, KKLEB cytotox -14.9 and TWEAK Fn14 block 62.1*.
COc1cccc(NC(=O)N2CC[C@@H]3[C@@H](CO)N(C)c4ccc(-c5ccccc5)cc4[C@@H]32)c1 was read as LGR2 antag 1.8.
For Cc1ccc(NC(=S)c2nc3ccccc3s2)cc1 the results were iPSC survival up -3.6, CF NFkB inh -1.9, HIF-2a inh -89.0, KKLEB cytotox -19.3 and TWEAK Fn14 block 77.7*.
Screening Cn1c(=O)c2c(ncn2CC(=O)NCc2cccnc2)n(C)c1=O returned iPSC survival up 26.5*, CF NFkB inh 4.0, HIF-2a inh 11.6, KKLEB cytotox -7.4 and TWEAK Fn14 block 2.9.
COc1ccc(NC(=O)N(C)C[C@@H]2OCCCC[C@H](C)Oc3ccc(NC(=O)Nc4c(C)noc4C)cc3C(=O)N([C@@H](C)CO)C[C@H]2C)cc1 was read as LGR2 antag 4.9.
`COc1ccc(N(C)S(=O)(=O)c2cccc(C(=O)OCC(=O)c3c(N)n(C)c(=O)n(C)c3=O)c2)cc1` gave iPSC survival up -0.5, CF NFkB inh -19.2, HIF-2a inh 15.5, KKLEB cytotox 14.0, LGR2 antag 32.6 and TWEAK Fn14 block 70.7*.
O=C(Nc1cccc(O)c1)c1noc2c1CCc1ccccc1-2 was read as iPSC survival up -3.4, CF NFkB inh 4.9, HIF-2a inh -165.0, KKLEB cytotox -43.5 and TWEAK Fn14 block 71.8*.
Cc1onc(-c2ccccc2Cl)c1C(=O)Nc1ccc(CN2CCCC2)cc1 was read as iPSC survival up -0.3, CF NFkB inh -6.5, HIF-2a inh 11.3, KKLEB cytotox 8.5 and TWEAK Fn14 block 33.1.
`COc1cc(NC(=O)c2ccc(-c3cn[nH]c3)c3ccoc23)cc(OC)c1OC` gave iPSC survival up 2.3, CF NFkB inh 1.8, HIF-2a inh -54.4, KKLEB cytotox -7.4, LGR2 antag 19.1 and TWEAK Fn14 block 23.1.
C[C@H]1CCCCO[C@H](CN(C)C(=O)Cc2ccccc2)[C@@H](C)CN([C@@H](C)CO)C(=O)c2cc(N(C)C)ccc2O1 was read as LGR2 antag -10.7.
O=C(CC1CC1)Nc1ccc2c(c1)[C@H]1C[C@@H](CC(=O)N3CCOCC3)O[C@@H](CO)[C@H]1O2 was read as LGR2 antag -6.2.

Screening data deposited in PubChem BioAssay by several laboratories.
